Assay results: PubChem BioAssay AID602139 (NMMLSC, 2011)
Some of the results follow. Unmarked numbers belong to inactive results. Rule as the data show it: active = inhibition above about 32%; inactive = the rest.

test system: Botulinum neurotoxin type A light chain protease (Clostridium botulinum A str. ATCC 3502); experiment: inhibition of botulinum toxin A LC protease – biochemical, flow cytometry, cherry pick 1, confirmation (AID 602139); settings: multiplex microsphere protease assay, at 10 µM, hits give high values

Row | Structure (SMILES) | inhibition
1 | COc1ccc(C(=O)Nc2nc(-c3ccc(OC)cc3)c(-c3ccc([N+](=O)[O-])cc3)s2)cc1 | 15.9%
2 | CCN1CCN(C(C(=O)NC2CCCC2)c2cc3c(cc2[N+](=O)[O-])OCO3)CC1 (centres undefined) | -0.8%
3 | COCCn1nnnc1C(c1cc2ccc(OC)cc2[nH]c1=O)N1CCc2ccccc2C1 (centres undefined) | 1.1%
4 | Cc1cccc2cc3c(N)c(C(=O)N4CCCc5ccccc54)sc3nc12 | 16.3%
